For 61 compounds, survival results are on record in PubChem BioAssay AID463173 (ICCB-Longwood Screening Facility, Harvard Medical School, 2010).

Out of some 52,000 compounds screened, about 4,300 (8.3%) were called active. The list comes from a sample in which actives are over-represented; it also holds similar structures and randomly drawn compounds. Values without a mark were called inactive. No stated cut-off is given here; in the data, active means survival mostly below about 52% (no sharp cut-off); inactive means mostly above about 56%.

The test system of the assay is DeltatarO mutant. Kind of assay: growth inhibition of S. aureus wild type versus tarO mutant, primary screen, teichoic acid synthesis inhibitors, RN4220, OD600 (AID 463173). Particulars: OD600, 18 h, active compounds read low, screened at 18.75 µg/mL (by protocol).
`COCCNC(=S)N1CCC(NC(=O)Nc2ccc(F)cc2)CC1`: the survival was 91%.
Next, `CCCOc1cccc(C2c3c(oc4cc(C)c(C)cc4c3=O)C(=O)N2CCCN2CCOCC2)c1` (stereo unspecified): 64%; `CCOCCc1nn2c(=O)cc(COC(=O)c3ccc(NC(=O)c4cccs4)cc3)nc2s1`: 112%.
`CC(NC(=O)c1ccc(NC(=O)c2nsc3ccccc23)cc1)c1ccccc1` (stereo unspecified): the survival is 84%.
`Cc1ccc(-c2nnn(CC(=O)N(CC(=O)NCCC(C)C)c3ccc(F)cc3)n2)cc1`: the survival is 41% (active).
The figure for `CCc1ccc(Cn2c(CNS(=O)(=O)c3ccc([N+](=O)[O-])cc3)nc3cccnc32)cc1` is 8% (active); for `CC(C)c1n[nH]c(=S)n1C` it is 84%.
Next, `CCOc1ccc(-c2cc(C(=O)NCCc3ccc(OC)c(OC)c3)[nH]n2)cc1`: 77%; `COc1ccc(C)cc1NCc1nnc2n1CCCCC2`: 20% (active).
The figure for `CCOC(=O)c1cc2c(=O)n3ccccc3nc2n(CC2CCCO2)c1=NC(=O)c1ccc(OCC)cc1` (stereo unspecified) is 51%.
On to `CCCCNC(=O)C1CCN(S(=O)(=O)c2ccc3c(ccn3CC)c2)CC1`, for which the survival was 99%.
In the case of `COc1ccc(Nc2c(-c3ccc(Cl)cc3)nc3cnccn23)cc1OC`, the survival was 58%.
For the compound `Cc1[nH]n2c(=O)cc(-c3ccccc3Cl)nc2c1-c1ccccc1`, the survival is -3% (active).
The figure for `Cc1ccc2c(=O)cc(C(=O)Nc3ccc(S(=O)(=O)N(C)Cc4ccccc4)cc3)oc2c1C` is 92%.
Next, `COc1ccc(-c2cc(-c3ccc(C)cc3)nc3c2COc2ccccc2-3)cc1`: 72%; `Cc1ccc(CCNC(=O)c2ccc3c(=O)n(-c4ccccc4)c(=O)[nH]c3c2)cc1`: 86%; `CCOC(=O)c1sc(NC(=O)CSc2nnc(Cn3nnc4ccccc43)n2C)nc1C`: 94%.
Regarding `O=C(CSc1nc(-c2ccc(Cl)cc2)nc2c1Cc1ccccc1O2)N1CCCCC1`, the survival was 96%.
Next, `CC1CCN(C(=O)c2ccc3nc(N4C(=O)CCC4=O)sc3c2)CC1`: 95%; `Cc1cccc(NC(=O)Cn2c(C(F)(F)F)nc3ccccc32)c1C`: 31% (active).
For `Cc1ccc2oc(=O)c3cnn(CC(=O)N4CCN(c5cccc(C(F)(F)F)c5)CC4)c3c2c1`, the survival was 87%.
For `COC(=O)C1(CO)NC(c2ccc(Cl)cc2)C2C(=O)N(C)C(=O)C21` (stereo unspecified), the survival was 66%.
Next, `Cc1ccc(CCNC(=O)c2c(C)nn(-c3ccc(F)cc3)c2-n2cccc2)cc1`: 67%; `Cc1cccc(C)c1-n1ncc(C(=O)NCCCN2CCCCC2)c1C1CCN(C(=O)OC(C)(C)C)CC1`: 89%; `CCc1ccc(C2C(C#N)=C(N)Oc3cc(N)ccc32)cc1` (stereo unspecified): 102%.
Take `CCc1ccc(NC(=O)C2CCN(c3nn4c(=O)cc(C)nc4s3)CC2)cc1`: the survival was 101%.
For `Cc1ccc(-n2ncc(C(=O)N3CCN(c4ccccn4)CC3)c2C2CCN(C(=O)OC(C)(C)C)CC2)cc1C`, the survival was 72%.
The figure for `COc1ccc(NC(=O)C2CCN(c3nc4ccccc4[nH]3)CC2)cc1OC` is 66%.
On to `Cc1ccc(CO)cc1Nc1ncnc2onc(-c3ccc(F)cc3)c12`, for which the survival was 46% (active).
Regarding `CCOC(=O)c1cc(-c2ccccc2)n(CCC(=O)Nc2ccc(Cl)c(C(F)(F)F)c2)c1C`, the survival is 102%.
Next, `COc1ccc(Nc2nc(-c3ccccc3)c3cc(Br)ccc3n2)cc1`: 23% (active); `COc1ccccc1-n1c(=O)n(C)c2c(C(N)=O)nc(-c3cccc(OC)c3OC)nc21`: 83%; `CCOc1ccc(NC2=NCCC(=O)N2Cc2cccs2)cc1`: 83%.
For `CN(C)c1ccc(CNC(=O)c2cnc3sc(N4CCCC4)nn3c2=O)cc1`, the survival was 67%.
Next, `Cc1ccc(CNC(=O)CN2C(=O)COc3ccc(S(=O)(=O)Nc4ccccc4)cc32)cc1`: -4% (active).
Next, `CCOc1cc(-c2nnc(SCC(=O)NCCCOC)nc2-c2ccc(OC)c(OCC)c2)ccc1OC`: 73%.
In the case of `COc1ccc(-c2noc(N(c3nc(-c4ccc(OC)c(OC)c4)no3)c3ccccc3OC)n2)cc1OC`, the survival is 115%.
The figure for `COc1ccc(N2CCN(c3cc(C)nc4nc(-c5ccc(C)cc5)nn34)CC2)cc1` is 53%; for `O=c1cc(-c2ccc(F)cc2)nc(SCc2nc(-c3ccccc3Cl)no2)[nH]1` it is 117%; for `CCOC(=O)C1CCCN(S(=O)(=O)c2cc3c4c(c2)CC(=O)N4CCC3)C1` (stereo unspecified) it is 93%.
`CCc1ccc(-n2c(=O)c3c(C)c(C(=O)N(C)C)sc3n(Cc3cccc(C)c3)c2=O)cc1`: the survival is 99%.
`O=C(COC(=O)c1ccccc1Cl)Nc1nccs1`: the survival was 94%.
The figure for `CC(C)Oc1cccc(C(=O)Nc2ccc3oc(-c4cccc(Cl)c4)nc3c2)c1` is 28% (active).
Next, `COc1ccc(C(=O)Nc2cc3cc(Cl)ccc3oc2=O)cc1OC`: 73%; `O=C(NC1CCCCCC1)C1c2ccccc2C(=O)N1Cc1ccc(F)cc1` (stereo unspecified): 111%; `Nc1nc(SC#CC(F)(F)F)ns1`: 13% (active).
The figure for `COc1ccccc1-c1noc(-c2ccc(NC3CCCCC3)c([N+](=O)[O-])c2)n1` is 41% (active).
`COc1cc2c(C(=O)N3CCN(c4ccc(F)cc4)CC3)cn(CC(C)C)c(=O)c2cc1OC`: the survival is 56%.
In the case of `Cc1ccc(NC(=O)CCNS(=O)(=O)c2cccc3nonc23)cc1Cl`, the survival is 39% (active).
Next, `CCOC(=O)c1c(C)n(-c2ccccc2)c2ccc(OC(=O)c3cccc(Cl)c3)cc12`: 79%; `Cc1cc2oc(C(=O)N(Cc3ccc(N(C)C)cc3)Cc3ccco3)c(C)c2cc1Cl`: 84%; `Cc1cccc(CC(=O)Nc2cccc(-c3nc4cccnc4s3)c2)c1`: 93%.
The figure for `COc1ccc(OCCSc2nc3ccccc3n2CC(=O)N2CCOCC2)cc1` is 51%.
For `COc1cc(Cl)c(C)cc1NC(=O)c1cc2c(Cl)nc3ccc(C)cc3c2s1`, the survival is 64%.
The figure for `Cc1ccc(Cn2c(CO)cnc2SCc2ccc(F)cc2)cc1` is 109%.
In the case of `CC(=O)c1ccc(NC(=O)C2CCCN(S(=O)(=O)c3cn(C)cn3)C2)cc1` (stereo unspecified), the survival was 94%.
Consider `CCOC(=O)CCc1c(C)nc2cc(-c3cc(OC)cc(OC)c3)[nH]n2c1=O`, for which the survival was 90%.
The figure for `CCOC(=O)c1c(S(=O)(=O)N2CCN(c3cccc(C(F)(F)F)c3)CC2)c(C)n(C)c1C` is 116%.
Regarding `Cc1ccc(Cn2c(CNS(=O)(=O)c3ccc(Cl)s3)nc3cccnc32)cc1`, the survival was 124%.
`CCn1nnc2cc(C(=O)Nc3ccc(OC)cc3)ccc21`: the survival is 102%.
With `CCCN(CCC)CCNC(=O)c1cc(-c2ccc(Br)s2)nc2ccccc12`, the survival was 68%.
